The structures appear in SMILES notation. Inconclusive results are not listed. Entries that show only a call come without a potency. Values without a mark were called inactive. The source made the active and inactive calls. The call rests on the fitted dose curve; in most records, active means well fitted curve in the direction sought with a large enough effect; inconclusive means small, poorly fitted or top-dose-only effect, or another doubt; inactive means no such curve, though single readings can be large; an effect the other way counts as inactive or inconclusive.

Rap guanine nucleotide exchange factor 3 (Homo sapiens), sequence (O95398 whole entry, looked up): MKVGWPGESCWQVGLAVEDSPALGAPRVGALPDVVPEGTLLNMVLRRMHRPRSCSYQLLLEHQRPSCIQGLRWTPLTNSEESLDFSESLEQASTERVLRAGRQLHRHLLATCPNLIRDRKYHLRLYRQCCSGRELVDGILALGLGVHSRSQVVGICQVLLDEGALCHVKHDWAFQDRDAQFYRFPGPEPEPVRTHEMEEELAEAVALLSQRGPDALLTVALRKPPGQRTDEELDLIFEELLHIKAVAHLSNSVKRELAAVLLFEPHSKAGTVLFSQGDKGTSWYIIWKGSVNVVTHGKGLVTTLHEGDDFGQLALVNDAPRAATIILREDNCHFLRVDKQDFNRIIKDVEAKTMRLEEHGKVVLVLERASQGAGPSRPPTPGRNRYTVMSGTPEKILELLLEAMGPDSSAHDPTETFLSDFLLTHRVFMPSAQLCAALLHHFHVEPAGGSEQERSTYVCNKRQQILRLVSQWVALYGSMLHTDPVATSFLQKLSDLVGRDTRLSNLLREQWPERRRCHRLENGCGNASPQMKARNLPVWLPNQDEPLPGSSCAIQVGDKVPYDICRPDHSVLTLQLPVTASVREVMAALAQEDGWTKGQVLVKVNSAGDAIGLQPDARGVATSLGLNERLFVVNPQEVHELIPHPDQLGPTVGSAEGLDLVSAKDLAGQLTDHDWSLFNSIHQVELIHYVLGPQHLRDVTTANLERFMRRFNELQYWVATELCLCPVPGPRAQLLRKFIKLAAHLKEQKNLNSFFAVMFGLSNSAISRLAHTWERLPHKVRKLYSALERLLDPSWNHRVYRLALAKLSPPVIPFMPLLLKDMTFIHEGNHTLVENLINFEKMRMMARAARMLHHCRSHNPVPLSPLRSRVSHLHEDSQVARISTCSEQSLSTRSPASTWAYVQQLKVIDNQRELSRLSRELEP

One experiment has as its target Rap guanine nucleotide exchange factor 3 (Homo sapiens) (UniProt O95398). Kind of experiment: Counterscreen qHTS for antagonist of cAMP-regulated guanine nucleotide exchange factor 3 (EPAC1) (AID 1645888).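 Further: fluorescence loss as bound BODIPY-GDP is released from Rap1B.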 The following applies: Rap1B-BODIPY-GDP nucleotide exchange, fluorescence; series mostly up to 154 µM. In a few lines: (§1)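 Rap1B-BODIPY-GDP 250 nM + GDP 50 uM; cpds 7-pt, final 9.74 nM–152 uM (activator mode) or from 7.32 nM upwards (inhibitor mode); RT; FI 480/540 nm at 5 and 30 min, then ± cAMP, reread.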
A general note: A counterscreen serves to expose hits that act by an unwanted route or on another target.
Turning to `O=C(CSc1nccn1C1CCCC1)Nc1cc(C(F)(F)F)ccc1Cl`, the Potency entry was “inactive”.
On the same count and under the same terms, as for `COc1cc(NC(=O)CCc2c(C)nc3c4c(C)cc(C)nc4nn3c2C)cc(OC)c1`, the entry is “inactive”.
The same measure, in the same setting: to `COC(=O)c1ccccc1NC(=O)c1nn(-c2ccc(OC)cc2)c(=O)c2c1c1ccccc1n2C` belongs “inactive”.
In the case of `Cc1ccc(S(=O)(=O)CCC(=O)Nc2sccc2C#N)cc1`, the activity change, negative = inhibition is -10.4% [at 30.8 µM].
On the same count and under the same terms, as for `COc1cnc(-c2ccccc2)c(-c2ccccc2)n1`, the figure is -6.36% [at 30.8 µM].
For the compound `COc1ccc(C(=O)Nc2cccc(/C=C(/CCC(=O)O)c3nc4ccccc4s3)c2)cc1`, the Potency entry was “inactive”.
On to `O=C(Nc1nc2ccc(Cl)cc2s1)C1CCCO1` (stereo not given), for which the activity change, negative = inhibition is 0.458% [at 30.8 µM].
On to `O=C(c1ccco1)N(Cc1cccs1)c1ccc(F)cc1`, for which the Potency entry was “inactive”.
On the same count and under the same terms, as for `CCN1C(=O)/C(=C/c2ccc(OCc3ccc(C(=O)O)cc3)c(Cl)c2)NC1=S`, the entry is “inactive”; as for `O=C(COC(=O)Cc1c(Cl)cccc1Cl)NCC1CCCO1` (stereo not given), “inactive”; as for `C/C(CC(=O)Nc1ccc(Cl)c(C(F)(F)F)c1)=N\NC(=O)c1cnccn1`, “inactive”.
The same measure, in the same setting: as for `O=C(O)C1CC(=O)N(c2ccc(OCc3c(F)cccc3Cl)cc2)C1` (stereo not given), the entry is “inactive”.
Consider `CC1Cc2nc(SCC(=O)N3CCCc4ccccc43)n(C)c(=O)c2S1` (stereo not given), for which the activity change, negative = inhibition was -11.9% [at 30.8 µM].
Same read-out and setting: to `CC1CCC/C(=C\Nc2ccc(O)cc2)C1=O` (stereo not given) belongs -12.6% [at 30.8 µM].
On to `O=C1COc2ccc(C(=O)COC(=O)c3ccc([N+](=O)[O-])cc3Cl)cc2N1`, for which the Potency result is “inactive”.
Turning to `Cc1ccccc1NC1c2ccccc2C(=O)N1Cc1ccco1` (stereo not given), the activity change, negative = inhibition is -11.4% [at 30.8 µM].
`Cn1cccc1/C=C1\CCC/C(=C\c2cccn2C)C1=O`: the Potency entry is “inactive”.
As for `COc1ccc2nc3oc(C(=O)Nc4cccc(C(F)(F)F)c4)cc3cc2c1`, the Potency entry is “inactive”.
The same measure, in the same setting: as for `COc1ccc(NC(=O)CCCSc2nc(-c3ccco3)cc(C(F)(F)F)n2)cc1`, the entry is “inactive”; as for `CCc1cc2c(=O)c(-c3nc4ccccc4n3C)coc2c(CN2CCCCC2C)c1O` (stereo not given), “inactive”; as for `NC(=O)c1ccsc1NC(=O)CS(=O)(=O)c1ccc(F)cc1`, “inactive”.
Turning to `CCOc1cnc(-c2c(-c3c(Cl)cccc3Cl)noc2C)o1`, the activity change, negative = inhibition was -6.2% [at 30.8 µM].
Still for that read-out and setting: to `O=C(NCc1ccc(F)cc1)C(c1cccnc1)N(C(=O)c1csnn1)c1ccccc1` (stereo not given) belongs -0.606% [at 30.8 µM].
As to `COc1ccc(C2CC(c3ccccc3OC(C)=O)=NN2C(C)=O)cc1` (stereo not given), the Potency entry is “inactive”.
The same measure, in the same setting: as for `Cc1cc(C)cc(OCCSc2nc(-c3ccc(C(C)(C)C)cc3)nc3cc(=O)[nH]n23)c1`, the entry is “inactive”.
As for `COc1ccc(/C(N)=N/OC(=O)c2ccc(C)c([N+](=O)[O-])c2)cc1`, the activity change, negative = inhibition was 4.78% [at 30.8 µM].
The same measure, in the same setting: to `CCCCn1nnc(NC(=O)c2ccco2)n1` belongs 4.22% [at 30.8 µM].
On to `CCCSc1nc(C)cc(C)c1S(=O)(=O)c1ccccc1C`, for which the Potency result is “inactive”.
Consider `O=C(NCc1ccco1)c1sc(=S)n2c1[nH]c(=O)c1ccccc12`, for which the activity change, negative = inhibition is 3.28% [at 30.8 µM].
Turning to `COc1cccc(OC)c1C(=O)NC(=S)NNC(=O)[C@H]1C[C@@H]1c1ccccc1`, the Potency result is “inactive”.
Turning to `COc1ccc(CCNC2CC(=O)N(CCc3ccc(OC)c(OC)c3)C2=O)cc1` (stereo not given), the activity change, negative = inhibition is -1.61% [at 30.8 µM].
Same read-out and setting: as for `CSc1ccccc1C(=O)Nc1ccc(C)cc1C`, the figure is -16.8% [at 30.8 µM].
In the case of `Cc1ccc(-n2nnnc2SCC(=O)NCC2(N3CCOCC3)CCCCC2)cc1`, the Potency entry was “inactive”.
Regarding `COc1cc2c(c(OC)c1OC)C(c1ccc3c(c1)OCO3)CC(=O)O2` (stereo not given), the activity change, negative = inhibition was -9.71% [at 30.8 µM].
Still for that read-out and setting: to `COc1cccc(C(=O)NC(=S)N2c3ccccc3CC2C)c1OC` (stereo not given) belongs -1.25% [at 30.8 µM].
As to `CCc1nnc(NS(=O)(=O)c2ccc(NC(=S)NC(=O)c3ccc(Br)cc3)cc2)s1`, the Potency result is “inactive”.
Same read-out and setting: as for `CC(C)Oc1nc(-c2ccccc2Cl)nc2ccccc12`, the entry is “inactive”.
As for `CCOC(=O)N1CCN(C(=O)C(C)(C)Oc2ccc(Cl)cc2)CC1`, the activity change, negative = inhibition was 6.37% [at 30.8 µM].
On the same count and under the same terms, to `COc1ccc(-n2c(SCC(=O)Nc3ccccc3OC)nc(O)cc2=O)cc1` belongs -3.75% [at 30.8 µM]; to `CCOc1ccc2nc(S(=O)(=O)NC(=O)C3(C)CCN3C(=O)CCc3cccs3)sc2c1` (stereo not given), -20.4% [at 30.8 µM].

A further experiment shares this target. Kind of experiment: Counterscreen qHTS for agonist of cAMP-regulated guanine nucleotide exchange factor 3 (EPAC1) (AID 1645889). Further: nearly all actives have a fitted effect of over 40% in size. Further: potency means the concentration at half of the fitted maximal effect. Conditions: EPAC1 Rap1B-BODIPY-GDP exchange, fluorescence; series mostly up to 154 µM. A digest of the protocol: as §1
For the compound `O=C(CSc1nccn1C1CCCC1)Nc1cc(C(F)(F)F)ccc1Cl`, the Potency entry is “inactive”.
Same read-out and setting: to `COc1cc(NC(=O)CCc2c(C)nc3c4c(C)cc(C)nc4nn3c2C)cc(OC)c1` belongs “inactive”; to `COC(=O)c1ccccc1NC(=O)c1nn(-c2ccc(OC)cc2)c(=O)c2c1c1ccccc1n2C`, “inactive”.
`Cc1ccc(S(=O)(=O)CCC(=O)Nc2sccc2C#N)cc1`: the activation is 34.4% [at 30.8 µM].
Still for that read-out and setting: to `COc1cnc(-c2ccccc2)c(-c2ccccc2)n1` belongs -4.28% [at 30.8 µM].
For the compound `COc1ccc(C(=O)Nc2cccc(/C=C(/CCC(=O)O)c3nc4ccccc4s3)c2)cc1`, the Potency result was “inactive”.
On to `O=C(Nc1nc2ccc(Cl)cc2s1)C1CCCO1` (stereo not given), for which the activation was 15.7% [at 30.8 µM].
In the case of `O=C(c1ccco1)N(Cc1cccs1)c1ccc(F)cc1`, the Potency result is “inactive”.
Same read-out and setting: to `CCN1C(=O)/C(=C/c2ccc(OCc3ccc(C(=O)O)cc3)c(Cl)c2)NC1=S` belongs “inactive”; to `O=C(COC(=O)Cc1c(Cl)cccc1Cl)NCC1CCCO1` (stereo not given), “inactive”; to `C/C(CC(=O)Nc1ccc(Cl)c(C(F)(F)F)c1)=N\NC(=O)c1cnccn1`, “inactive”.
For `O=C(O)C1CC(=O)N(c2ccc(OCc3c(F)cccc3Cl)cc2)C1` (stereo not given), the Potency entry was “inactive”.
On to `CC1Cc2nc(SCC(=O)N3CCCc4ccccc43)n(C)c(=O)c2S1` (stereo not given), for which the activation was 4.66% [at 30.8 µM].
On the same count and under the same terms, as for `CC1CCC/C(=C\Nc2ccc(O)cc2)C1=O` (stereo not given), the figure is 3.58% [at 30.8 µM].
In the case of `O=C1COc2ccc(C(=O)COC(=O)c3ccc([N+](=O)[O-])cc3Cl)cc2N1`, the Potency result was “inactive”.
Regarding `Cc1ccccc1NC1c2ccccc2C(=O)N1Cc1ccco1` (stereo not given), the activation is 17.8% [at 30.8 µM].
For the compound `Cn1cccc1/C=C1\CCC/C(=C\c2cccn2C)C1=O`, the Potency is 39.8 µM (active).
Regarding `COc1ccc2nc3oc(C(=O)Nc4cccc(C(F)(F)F)c4)cc3cc2c1`, the Potency result was “inactive”.
With `COc1ccc(NC(=O)CCCSc2nc(-c3ccco3)cc(C(F)(F)F)n2)cc1`, the Potency entry is “inactive”.
Still for that read-out and setting: to `CCc1cc2c(=O)c(-c3nc4ccccc4n3C)coc2c(CN2CCCCC2C)c1O` (stereo not given) belongs “inactive”; to `NC(=O)c1ccsc1NC(=O)CS(=O)(=O)c1ccc(F)cc1`, “inactive”.
As for `CCOc1cnc(-c2c(-c3c(Cl)cccc3Cl)noc2C)o1`, the activation is 12% [at 30.8 µM].
As to `O=C(NCc1ccc(F)cc1)C(c1cccnc1)N(C(=O)c1csnn1)c1ccccc1` (stereo not given), the activation is 5.08% [at 30.8 µM].
As for `COc1ccc(C2CC(c3ccccc3OC(C)=O)=NN2C(C)=O)cc1` (stereo not given), the Potency entry is “inactive”.
The same measure, in the same setting: as for `Cc1cc(C)cc(OCCSc2nc(-c3ccc(C(C)(C)C)cc3)nc3cc(=O)[nH]n23)c1`, the entry is “inactive”.
With `COc1ccc(/C(N)=N/OC(=O)c2ccc(C)c([N+](=O)[O-])c2)cc1`, the activation was 16.7% [at 30.8 µM].
Still for that read-out and setting: as for `CCCCn1nnc(NC(=O)c2ccco2)n1`, the figure is 0.136% [at 30.8 µM].
On to `CCCSc1nc(C)cc(C)c1S(=O)(=O)c1ccccc1C`, for which the Potency entry is “inactive”.
On to `O=C(NCc1ccco1)c1sc(=S)n2c1[nH]c(=O)c1ccccc12`, for which the activation was -8.6% [at 30.8 µM].
Take `COc1cccc(OC)c1C(=O)NC(=S)NNC(=O)[C@H]1C[C@@H]1c1ccccc1`: the Potency result was “inactive”.
As for `COc1ccc(CCNC2CC(=O)N(CCc3ccc(OC)c(OC)c3)C2=O)cc1` (stereo not given), the activation is 8.52% [at 30.8 µM].
On the same count and under the same terms, to `CSc1ccccc1C(=O)Nc1ccc(C)cc1C` belongs -3.4% [at 30.8 µM].
As for `Cc1ccc(-n2nnnc2SCC(=O)NCC2(N3CCOCC3)CCCCC2)cc1`, the Potency result is “inactive”.
With `COc1cc2c(c(OC)c1OC)C(c1ccc3c(c1)OCO3)CC(=O)O2` (stereo not given), the activation is 18.7% [at 30.8 µM].
For `COc1cccc(C(=O)NC(=S)N2c3ccccc3CC2C)c1OC` (stereo not given), the activation was 14.2% [at 30.8 µM].
In the case of `CCc1nnc(NS(=O)(=O)c2ccc(NC(=S)NC(=O)c3ccc(Br)cc3)cc2)s1`, the Potency entry is “inactive”.
On the same count and under the same terms, to `CC(C)Oc1nc(-c2ccccc2Cl)nc2ccccc12` belongs “inactive”.
Consider `CCOC(=O)N1CCN(C(=O)C(C)(C)Oc2ccc(Cl)cc2)CC1`, for which the activation is 21.9% [at 30.8 µM].
On the same count and under the same terms, as for `COc1ccc(-n2c(SCC(=O)Nc3ccccc3OC)nc(O)cc2=O)cc1`, the figure is 2.02% [at 30.8 µM]; as for `CCOc1ccc2nc(S(=O)(=O)NC(=O)C3(C)CCN3C(=O)CCc3cccs3)sc2c1` (stereo not given), 4.36% [at 30.8 µM].

Values taken from PubChem BioAssay (NCATS).
